DENV2 CPE rescue: inhibitors of DENV2 cytopathic effect, primary screen, cell-based, plate reader, single concentration | actives 1.7% (n = 350,000) | CPE inhibition, % at 9.99 µM | DENV2-infected cells, cytopathic effect rescue; in the data active means CPE inhibition above about 20%, passing the limit was not always enough; inconclusive means no clear call, values can overlap the other calls; tested in BHK-21 cells;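 further: 0% = median of neutral control wells and 100% = median of positive control wells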
ERp5 inh: inhibitors of ERp5-driven insulin aggregation, primary screen, biochemical, turbidity, absorbance 650 nm, single point; 90 min; inhibition, % at 9.99 µM; actives 0.05% (n = 350,000);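 active means mean replicate inhibition above about 25%, with every replicate also reaching it, limit read from the data, passing the limit was not always enough; inconclusive means only one of those two criteria met; inactive means neither criterion met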
PDI inh: inhibitors of human PDI, primary screen, biochemical, turbidity, single point, plate reader | Protein disulfide-isomerase (Homo sapiens), P07237 | PDI insulin aggregation turbidity, A650, 90 min | inhibition, % at 10 µM | actives 0.052% (n = 350,000);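 active means mean inhibition across replicates of 30% or more, whatever share of single replicates reach that level; inconclusive means mean inhibition below 30% while every single replicate reaches 30%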
SIRT5 block: SIRT5 desuccinylase inhibitors, primary screen, biochemical, fluorescence imaging, single point, set 5. AID 652115, 2013. actives 1.1% (n = 330,000). Purified SirT5, succinyl-peptide AMC, trypsin-coupled fluorescence. NAD-dependent protein deacylase sirtuin-5, mitochondrial (Homo sapiens), Q9NXA8. inhibition, % at 15 µM; in the data active means inhibition above about 15%; inconclusive means no clear call, values can overlap the other calls
Target sequence (Q9NXA8 whole entry, looked up): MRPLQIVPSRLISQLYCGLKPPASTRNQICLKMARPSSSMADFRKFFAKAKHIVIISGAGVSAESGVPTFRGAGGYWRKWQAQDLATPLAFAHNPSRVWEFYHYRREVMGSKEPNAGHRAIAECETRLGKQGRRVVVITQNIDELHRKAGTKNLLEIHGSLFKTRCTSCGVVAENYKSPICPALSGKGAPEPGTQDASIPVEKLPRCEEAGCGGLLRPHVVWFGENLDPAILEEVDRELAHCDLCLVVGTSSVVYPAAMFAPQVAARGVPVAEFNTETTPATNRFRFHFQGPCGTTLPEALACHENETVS
Rtt109 HAT inh: inhibitors of C. albicans Rtt109/Vps75 HAT, primary screen, biochemical, ThioGlo CoA-SH fluorescence, plate reader | actives 0.16% (n = 330,000) | inhibition, % at 34.9 µM | AID 540336, 2011 | purified Rtt109/Vps75, 4 h;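 active means inhibition of at least 50% in every replicate; inconclusive means best replicate reaches 50% inhibition but some replicates fall short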
* hit, by the source's call; ? = inconclusive; · = not tested or not shown; ! = a repeat was not active. Shown are actives, neighbours in structure and some others; about 2.3% of the full set was active somewhere.

SMILES	DENV2 CPE rescue	ERp5 inh	PDI inh	SIRT5 block	Rtt109 HAT inh
CCCN1C[C@H](C)[C@@H](OC)CN(C)C(=O)c2cc(NC(=O)c3ccc(F)cc3)ccc2OC[C@@H]1C	-8.4	5.7	·	7.6	·
CC(C)NC(=O)Nc1ccc2c(c1)C(=O)N([C@H](C)CO)C[C@H](C)[C@@H](CN(C)Cc1ccc(Cl)c(Cl)c1)O2	-4.5	3.2	·	24.3*	·
O=C(O)C[C@H]1C[C@H]2c3cc(NC(=O)NC4CCCCC4)ccc3O[C@H]2[C@H](CO)O1	-3.0	-2.4	·	-0.2	·
CC(=O)N1[C@H](CO)[C@@H](c2ccccc2)C12CN(C(=O)c1ccc3c(c1)OCO3)C2	55.3*	0.7	·	-0.2	·
C[C@@H](NC(=O)[C@H]1[C@H](CO)[C@H]2Cn3c(cccc3=O)[C@@H]1N2C(=O)C1CC1)c1ccccc1	-2.2	-7.6	·	5.5	·
CC(=O)OCC(C)n1[nH]c2ccccc2c1=O (configuration not stated)	-8.9	5.6	·	39.6*	·
Cc1noc(C)c1NC(=O)N(C)C[C@H]1OCCCC[C@@H](C)Oc2ccc(NC(=O)Nc3cccc4ccccc34)cc2C(=O)N([C@@H](C)CO)C[C@H]1C	-3.3	·	·	·	·
O=C(Nc1ccc2oc(=O)ccc2c1)c1ccc(-c2cccc(Cl)c2)o1	0.1	-3.4	-0.6	-2.8	-5.2
CO[C@@H]1CN(C)C(=O)c2ccc(NC(=O)c3cccc(F)c3)cc2OC[C@H](C)N(C(C)=O)C[C@@H]1C	34.1*	-1.7	·	-2.2	·
CCCCOc1ccc(S(=O)(=O)NNC(=O)c2cc3ccccc3o2)cc1	-5.4	0.0	2.5	30.6*	4.9
C[C@@H]1CN([C@@H](C)CO)S(=O)(=O)c2ccc(/C=C/c3ccccc3)cc2O[C@@H]1CN(C)C(=O)Nc1ccc(F)cc1	5.0	-1.1	·	16.6*	·
COc1ccc(NC(=O)Nc2cccc3c2O[C@@H](CN(C)C(=O)Nc2ccc(F)cc2)[C@H](C)CN([C@H](C)CO)C3=O)cc1	-2.4	-0.7	·	4.3	·
CCN(CC(=O)Nc1ccccc1OC)CC(=O)Nc1sccc1C#N	-4.3	-5.1	10.6	15.4*	-6.8
COc1ccccc1CNC(=O)C[C@H]1CC[C@H]2[C@@H](COC[C@H](O)CN2C(=O)Nc2ccc(C(F)(F)F)cc2)O1	-19.2	-3.1	·	1.5	·
N#CCCn1cc(C(=O)CN2C(=O)NC3(CCCCCC3)C2=O)c2ccccc21	11.0	2.4	-1.3	0.0	12.9
CCCN1C[C@@H](C)[C@H](OC)CN(C)C(=O)c2ccc(NC(=O)Nc3c(C)noc3C)cc2OC[C@H]1C	2.3	-0.9	·	3.3	·
COc1ccc(S(=O)(=O)N(C)C[C@H]2OCCCC[C@H](C)Oc3ccc(NS(=O)(=O)c4ccc(F)cc4)cc3C(=O)N([C@@H](C)CO)C[C@H]2C)cc1	-2.9	5.0	·	23.4*	·
COc1ccc(NC(=O)N(C)C[C@@H]2OCCCC[C@@H](C)Oc3ccc(NC(=O)Nc4ccc5c(c4)OCO5)cc3C(=O)N([C@H](C)CO)C[C@H]2C)cc1	-2.4	-0.7	·	15.2*	·
CCc1ccc(N2CC(C(=O)OCC(=O)Nc3ccccc3C)CC2=O)cc1 (configuration not stated)	13.7	-3.8	-4.0	-0.9	-3.7
COc1ccc(CNC(=O)C(c2ccco2)N(Cc2cccs2)C(=O)Cc2cccs2)cc1 (configuration not stated)	·	·	-9.9	·	1.3
C[C@@H]1CN([C@@H](C)CO)C(=O)c2cccc(NS(=O)(=O)c3cn(C)cn3)c2O[C@@H]1CN(C)Cc1ccc(C(F)(F)F)cc1	21.9*	-2.6	·	0.6	·
C[C@@H]1CN([C@H](C)CO)C(=O)c2cc(NC(=O)Cc3cn(C)c4ccccc34)ccc2O[C@H]1CN(C)S(=O)(=O)c1ccc(F)cc1	57.5*!	5.1	?	-1.6	0.5
COc1ccc(NC(=O)N2CCCCN3[C@H](C2)[C@H](c2ccc(-c4ccccc4F)cc2)[C@@H]3CO)cc1	30.4*	-2.7	·	-2.1	·
CO[C@@H]1CN(C)C(=O)c2cc(NC(=O)Nc3ccccc3)ccc2OC[C@H](C)N(C(=O)CN(C)C)C[C@H]1C	1.3	3.6	·	-7.2	·
CCC(=O)N[C@@H]1CC[C@@H](CC(=O)NCCN2CCCCC2)O[C@@H]1CO	4.7	1.6	·	-3.0	·
SMILES	DENV2 CPE rescue	ERp5 inh	PDI inh	SIRT5 block	Rtt109 HAT inh
O=S(=O)(c1ccc(=S)[nH]c1)N1CCN(Cc2ccccc2)CC1	24.8*	4.0	-5.4	-0.1	-12.8
C[C@H](CO)N1C[C@H](C)[C@@H](CN(C)C(=O)Cc2ccccc2)OCCCC[C@H](C)Oc2ccc(NC(=O)Nc3cccc4ccccc34)cc2C1=O	23.6*	-2.1	·	9.6	·
O=C(C[C@@H]1CC[C@H](NS(=O)(=O)c2ccc(F)cc2)[C@H](CO)O1)N1CCN(c2ccccc2)CC1	0.5	-0.7	·	20.2*	·
O=[N+]([O-])c1c(NCCO)cc(N2CCC3(CC2)OCCO3)c2nonc12	·	·	-11.8	·	33.0
COc1ccc(C(=S)N2CCOCC2)cc1OC(=O)c1ccccc1	23.7*	-12.9	1.0	-4.5	5.5
COC(=O)c1c(CC[C@@H](CO)NC(=O)N[C@H](Cc2ccccc2)Cn2cc(-c3ccccc3N)nn2)oc(C(C)=O)c1C(=O)OC	0.4	8.3	·	3.1	·
C[C@@H]1CN([C@@H](C)CO)C(=O)Cc2cc(NS(=O)(=O)c3ccc(F)cc3)ccc2O[C@@H]1CN(C)C(=O)NC1CCCCC1	-7.8	3.8	·	18.8*	·
CO[C@H]1CN(C)C(=O)c2ccc(NC(=O)C3CCOCC3)cc2OC[C@H](C)NC[C@@H]1C	9.5	-0.8	·	-1.6	·
CCCCOc1ccc(N(CC(=O)NCC2CCCO2)C(=O)CCC(=O)Nc2nccs2)cc1 (configuration not stated)	2.7	1.4	-3.5	1.9	-6.9
COCC(=O)N1C[C@@H](C)[C@@H](OC)CN(C)C(=O)c2cc(NC(=O)c3ccc(OC)cc3)ccc2OC[C@H]1C	34.2*	1.0	·	-3.3	·
C[C@@H]1CCCCO[C@@H](CN(C)C(=O)Nc2ccc(C(F)(F)F)cc2)[C@@H](C)CN([C@@H](C)CO)C(=O)c2cc(NC(=O)C3CCCCC3)ccc2O1	-8.2	·	·	3.8	·
O=C(C[C@H]1CC[C@@H](NS(=O)(=O)c2ccc(F)cc2)[C@@H](CO)O1)N1CCC(Cc2ccccc2)CC1	-0.1	1.3	·	-0.8	·
COc1ccc(NC(=O)Nc2ccc3c(c2)CC(=O)N([C@H](C)CO)C[C@H](C)[C@H](CN(C)S(=O)(=O)c2cn(C)cn2)O3)cc1	26.7*	6.8	·	5.4	·
COc1ccccc1S(=O)(=O)N1CCN(S(=O)(=O)c2ccccc2C#N)CC1	-1.2	-1.2	-2.7	91.4*	1.6
O=C(c1ccccc1)C(O)(Cc1ccccc1)c1ccccc1 (configuration not stated)	35.9*	-6.8	1.0	-1.6	0.9
O=C(C1CCOCC1)N1CC(=O)N2[C@H](C1)[C@H](c1ccc(-c3ccccc3F)cc1)[C@@H]2CO	20.5*	4.9	·	2.8	·
CO[C@H]1CN(C)C(=O)c2cc(NC(=O)C3CC3)ccc2OC[C@@H](C)N(C(=O)c2ccccc2)C[C@H]1C	6.9	1.5	·	-7.4	·
